Data taken from PubChem BioAssay AID2551 (National Center for Advancing Translational Sciences (NCATS), 2010).
In all, about 310,000 compounds went through this assay and about 17,000 (5.5%) were called active. Another 11% or so got no clear call; they are omitted. The sample holds actives, similar compounds and a random draw of the others, so the mix is not that of the screen. A number with no mark means an inactive call. Calls come from the whole dose curve; as a rule, active = well fitted inhibition curve with a large enough effect; inconclusive = small, poorly fitted or top-dose-only effect, or effect the other way; inactive = no such curve, though single readings can be large or run the other way.

Biological target: Nuclear receptor ROR-gamma (Mus musculus) (UniProt P51450)
Assay: qHTS for inhibitors of ROR gamma transcriptional activity; note: nearly all actives have a fitted effect of over 60% in size
Settings: Drosophila S2 Gal4-RORgamma UAS-luciferase reporter, 20 h; series mostly up to 53.6 µM; activity change, negative = inhibition: at the top concentration
In short: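 Drosophila Schneider cells stably carrying a metallothionein-driven Gal4 DBD–ROR gamma fusion and a UAS-Photinus luciferase reporter were exposed to compound for 1 hr, then induced with copper sulfate (700 uM final) for 20 hr at ambient temperature before luminescence reading.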
% is set by controls: 0 for no effect and ±100 for the full control effect; potency is the fitted concentration of half-maximal effect.

Nuclear receptor ROR-gamma (Mus musculus), sequence (P51450 whole entry, looked up): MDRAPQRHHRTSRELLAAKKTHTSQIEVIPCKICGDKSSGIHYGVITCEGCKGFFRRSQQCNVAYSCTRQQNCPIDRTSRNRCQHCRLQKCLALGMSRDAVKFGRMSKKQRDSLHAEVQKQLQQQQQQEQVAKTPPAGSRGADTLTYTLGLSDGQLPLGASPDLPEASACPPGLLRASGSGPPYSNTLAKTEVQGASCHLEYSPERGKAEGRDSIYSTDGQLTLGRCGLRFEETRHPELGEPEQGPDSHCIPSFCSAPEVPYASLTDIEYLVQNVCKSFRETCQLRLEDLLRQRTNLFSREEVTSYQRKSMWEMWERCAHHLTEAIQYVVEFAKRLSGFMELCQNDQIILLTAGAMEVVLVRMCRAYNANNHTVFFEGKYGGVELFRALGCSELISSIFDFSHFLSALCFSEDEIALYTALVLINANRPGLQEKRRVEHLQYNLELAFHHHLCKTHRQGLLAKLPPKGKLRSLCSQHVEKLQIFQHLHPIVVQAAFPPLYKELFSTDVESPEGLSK

SMILES | activity change, negative = inhibition | Potency
COc1ccc(-n2c(=S)[nH]c3sc4c(c3c2=O)CCc2ccccc2-4)cc1 | – | 0.447 µM (active)
Cc1cc(C)cc(NC(=O)C2CCCN(S(=O)(=O)c3ccc4[nH]c(=O)ccc4c3)C2)c1 (configuration not stated) | -31.2% | –
O=C(CN1CCN(c2cccc(Cl)c2)CC1)Nc1ccc(S(=O)(=O)N2CCOCC2)cc1 | 14.7% | –
O=C(NC(=S)NC1CCS(=O)(=O)C1)c1cccc([N+](=O)[O-])c1 (configuration not stated) | -27.1% | –
O=C1CSC(=S)N1c1ccc(Cl)c(Cl)c1 | -1.7% | –
Cc1nn(Cc2ccc(C(=O)N3N=C(C(F)F)CC3(O)C(F)F)cc2)c(C)c1[N+](=O)[O-] (configuration not stated) | – | 12.6 µM (active)
OC1CSc2nc3ccccc3n2C1 (configuration not stated) | 2.37% | –
CNC(=S)N/N=C/c1cn(Cc2ccc(C)cc2)c2ccccc12 | 31.1% | –
Cc1cccc(NC(=O)C2CCCN(C(=O)Nc3ccc(F)cc3)C2)c1C (configuration not stated) | 1.81% | –
O=C(N/N=C/c1c[nH]c2ccccc12)c1ccccc1O | – | 5.62 µM (active)
COc1ccc(OCCC(=O)c2ccc(OC)cc2)cc1 | -24.6% | –
CCc1cccc(NC(=O)CCCN2C(=O)C(c3ccccc3)Oc3cccnc32)c1 (configuration not stated) | 18% | –
COc1ccc(-c2nn(-c3ccccc3)cc2/C=C\C(=O)N2CCOCC2)cc1[N+](=O)[O-] | -3.63% | –
COc1cc(OC)cc(C(=O)NCCSCc2ccc(Cl)cc2)c1 | 18.3% | –
COc1ccccc1CNC(=O)C1CCN(S(=O)(=O)c2ccc3c(c2)CC(C)N3C(=O)C2CC2)CC1 (configuration not stated) | 14.5% | –
CCOC(=O)C1CCN(C(=O)COc2cccc3ccccc23)CC1 | 24.6% | –
O=C(CCc1nnc(Cc2ccc3c(c2)OCO3)o1)NCCc1ccccc1Cl | 8.86% | –
c1csc(-c2nc(-c3ccncc3)no2)c1 | -25.3% | –
COCCN(CCOC)C(=S)Nc1ccccc1Cl | -20.1% | –
COc1ccc(OCCCCN2CCC(C)CC2)cc1 | 3.61% | –
COc1ccc(-c2nonc2NC(=O)c2oc3ccc(F)cc3c2C)cc1OC | 0% | –
CCn1c(NC(=O)c2nn(C)cc2Br)nc2ccccc21 | – | 2.51 µM (active)

SMILES | activity change, negative = inhibition | Potency
CC(C)=C(NC(=O)c1ccco1)C(=O)NCCc1nc2ccccc2[nH]1 | -9.69% | –
COc1ccccc1CNC(=O)[C@@H]1CCCN1C(=O)[C@@H]1Cc2ccccc2CN1C(=O)OC(C)(C)C | 33.9% | –
CCN(C(=O)Cc1c(C(=O)O)n(CC)c2ccccc12)c1ccccc1C | 30.5% | –
O=[N+]([O-])c1cc(Cl)cc(/C=N/NC(=S)Nc2cc(S(=O)(=O)N3CCOCC3)ccc2Cl)c1O | -35% | –
CC(=O)NCCn1c(SCC(=O)Nc2ccc(C)cc2)nc2ccccc2c1=O | 8.63% | –
CCCCn1c(-c2cccc(C)c2)nc2cc3[nH]c(=O)c(C(C)C)nc3cc21 | -44.1% | –
Cc1ccc(C(=O)N2CC(=O)Nc3ccc(F)cc3C2c2ccc(F)cc2)cc1 (configuration not stated) | 40.3% | –
Cc1cc(C)nc(SCC(=O)c2ccc(Cl)cc2)n1 | -15.7% | –
CC(=O)Nc1cccc(NC(=O)c2ccc3c(c2)CCN3S(C)(=O)=O)c1 | -13.8% | –
O=C(c1ccc(F)cc1)N1CCCC(C(=O)N2CCCCC2)C1 (configuration not stated) | 1.02% | –
Cc1[nH]c2ccccc2c1C(=O)CN1CC(C)CC(C)C1 (configuration not stated) | -3.29% | –
O=C(Nc1ccccc1C(F)(F)F)N1CCCC1c1cccnc1 (configuration not stated) | -3.95% | –
CC(C(=O)N1CCN(c2ccccc2F)CC1)c1ccc([N+](=O)[O-])cc1 (configuration not stated) | 32.2% | –
COC(=O)CN1C(=O)[C@H]2[C@@H](/C=C/c3ccccc3)N3C(=O)CN(CC4CC4)C(=O)[C@@]3(Cc3ccccc3)[C@H]2C1=O | -10.6% | –
Cn1c(=O)cc(OCC(=O)N2CCN(c3ccccc3F)CC2)c2ccccc21 | -6.44% | –
CC(=O)Cc1nsc(NC(=O)c2csc3c2CCCC3)n1 | 25% | –
Cc1ccc(-c2csc(NNC(=O)c3ccccc3)n2)cc1 | – | 5.01 µM (active)
COc1ccc2[nH]c3c(C)c4cc[n+](C)cc4c(C)c3c2c1 | -25% | –
CC1(C)CCCC2=C1CC1C(=O)N(c3ccccc3)C(=O)C1C2 (configuration not stated) | -12.1% | –
CC(C)(C)c1ccc(SCCc2ccncc2)cc1 | -15.8% | –
c1ccc2sc(NN=C3CCCC3)nc2c1 | – | 7.94 µM (active)
Cc1ccc(-c2nc(CSCC(=O)NC3CCN(Cc4ccccc4)CC3)c(C)o2)cc1 | -2.39% | –

SMILES | activity change, negative = inhibition | Potency
CC(C)c1ccc2c([Si](C)(C)C)c3c(nc2c1)-c1cccc(=O)n1C3 | 1.99% | –
COc1cccc(NC(=O)C2CCCN(c3ncnc4c3nc3n4CCCCC3)C2)c1 (configuration not stated) | 2.68% | –
CC(=O)c1c(N2CCN(c3ccc(F)cc3)CC2)nc(=S)n(-c2ccccc2)c1C | – | 14.1 µM (active)
CCn1c(CNC(=O)c2cc(OC)c(OC)c(OC)c2)cc2cc(C)ccc21 | 31.6% | –
COc1c(C)cccc1C(=O)Nc1cc(Cl)ccc1N1CCOCC1 | 1.38% | –
O=c1[nH]nc(CSCc2ccccc2Cl)[nH]1 | 13.7% | –
CCOC(=O)C1CCN(Cc2nnc(-c3cccc(Br)c3)o2)CC1 | -2.39% | –
CC(C)(C)Nc1c(-c2cccs2)nc2ccccn12 | – | 6.31 µM (active)
Cc1cccc(N=C2NN=C(c3c[nH]c4ccccc34)CS2)c1 | – | 4.47 µM (active)
O=C(Cc1ccccc1Cl)N1CCOCC1 | 4.98% | –
CC(=O)NC(=S)NNC(=O)c1ccc(Br)cc1 | – | 12.6 µM (active)
Cc1onc(C(=O)Nc2ccc3c(c2)OCO3)c1[N+](=O)[O-] | 36.5% | –
Cc1ccc(C)c2[nH]c(=O)c(CCNC(=O)c3cccs3)cc12 | -1.69% | –
CNC(=O)C1CCN(S(=O)(=O)c2c(C)noc2/C=C/c2cccc(C)c2)CC1 | -5.56% | –
CC1CC(c2ccccc2)n2nc(NC(=O)c3cccs3)nc2N1 (configuration not stated) | – | 14.1 µM (active)
CCCCn1c(SCC(=O)NCC2CCCO2)nc2ccc(N3CCOCC3)cc2c1=O (configuration not stated) | – | 2.51 µM (active)
Cc1ccc(NC(=O)CCN2C(=O)c3ccccc3C2=O)cc1C | 2.87% | –
Cc1ccc(CNS(=O)(=O)c2ccc3c(c2)N(C)CCO3)cc1 | 43.1% | –
CCCc1nnc(SCC(=O)Nc2ccc(C(=O)OCC)cc2)o1 | -35.3% | –
Fc1ccc(COc2cccc(-c3n[nH]c(=S)o3)c2)cc1 | – | 11.2 µM (active)
COc1ccc(CN2CC(C(=O)NC3CCCCC3)CC2=O)cc1 (configuration not stated) | 1.66% | –
COc1ccc(C(=O)NNS(=O)(=O)c2ccc(C)cc2)cc1 | -13.6% | –

SMILES | activity change, negative = inhibition | Potency
CCCCOC(=O)c1[nH]c(C)c(C(=O)OC)c1C | 7.72% | –
Cc1cccc(OCC(O)CN2CCN(S(=O)(=O)c3ccc(C)cc3C)CC2)c1 (configuration not stated) | 11.8% | –
O=C(c1cc(COc2ccc(F)c(F)c2)on1)N1CCOCC1 | 37% | –
N=C1C(c2nc3ccccc3s2)=C(O)CN1NC(=O)c1ccc([N+](=O)[O-])cc1 | – | 2.82 µM (active)
OCCNc1nc2ccccc2[nH]1 | -8.36% | –
C=CCc1ccccc1OCC(=O)N/N=C/c1ccccc1OCC | 0.433% | –
COc1ccc(-c2ccc(CNCCCN3CCOCC3)o2)cc1Cl | -15.8% | –
COc1ccc2[nH]c(=S)cc(C)c2c1 | – | 7.08 µM (active)
COc1ccc(N(CC(=O)N2CCOCC2)S(=O)(=O)c2ccccc2)cc1Cl | -7.47% | –
O=C(CSc1ccc(-c2ccccn2)nn1)Nc1ccccc1 | -23.3% | –
COc1ccc(NC(=O)CC(NC(C)c2ccccc2)C(=O)O)cc1 (configuration not stated) | -12.4% | –
O=c1cc(-c2ccc(O)cc2)oc2c(-c3cc(-c4cc(=O)c5c(O)cc(O)cc5o4)ccc3O)c(O)ccc12 | 5.83% | –
CC1CC(=O)Nc2ccccc2N1S(=O)(=O)c1cccs1 (configuration not stated) | -18.1% | –
Cc1ccc(CNC(=O)Cn2cnc(S(=O)(=O)N3CCCCC3)c2)o1 | -12.9% | –
O=C(Nc1cccc(-c2cscn2)c1)C1CCN(Cc2ccsc2)CC1 | 5.59% | –
Cc1nn(C)cc1CNC(=O)Nc1ccc(Cl)cc1 | 41.3% | –
O=C(NC(=S)N1CCN(Cc2ccccc2)CC1)c1ccccc1 | – | 1 µM (active)
O=S(=O)(/N=C(/Nc1ccccn1)c1ccccc1)c1ccc(Cl)cc1 | 38.3% | –
O=C(CCn1c(=S)[nH]c2cc3c(cc2c1=O)OCO3)NCc1ccc(Cl)cc1 | -16.6% | –
O=C(CCc1nnc2ccc(NCc3ccco3)nn12)Nc1cc(F)ccc1F | 12.4% | –
CCCc1nnc(NC(=O)c2cccs2)s1 | -40% | –
COc1ccc(-c2n[nH]c(C)c2-c2ccc(OC)c(OC)c2)c(O)c1 | – | 10 µM (active)

SMILES | activity change, negative = inhibition | Potency
CCCCc1ccc(NC(=S)NCCCN2CCOCC2)cc1 | – | 10 µM (active)
CCOC(=O)C1(CCOC)CCN(Cc2ccc(C(=O)OC)cc2)CC1 | – | 7.08 µM (active)
CN(NS(=O)(=O)c1cccs1)c1ncc(C(F)(F)F)cc1Cl | – | 5.62 µM (active)
COc1ccc(NS(=O)(=O)c2ccc(NC(=S)NC(=O)CC(C)C)cc2)cc1 | -31.3% | –
Cc1ccc(S(=O)(=O)NC(=O)c2cccc(C)c2)cc1 | 0.442% | –
COc1ccc(-c2nc(N)ncc2-c2ccc(Cl)cc2)c(O)c1 | 12.3% | –
COC(=O)c1nc(NC(=O)c2ccccc2)n[nH]1 | 7.37% | –
O=C(NNC(=S)NCc1ccccc1)c1ccc(OC(F)F)cc1 | -25.4% | –
CCOc1ccc(N2CC(C(=O)NCc3ccccn3)CC2=O)cc1 (configuration not stated) | -0.568% | –
COc1ccc(N(C)C(=O)C2CCN(S(=O)(=O)c3cccc4nsnc34)CC2)cc1 | 6.09% | –
CC(C)N(C(=O)Cn1cc(S(=O)(=O)CC(=O)N2CCOCC2)c2ccccc21)C(C)C | -7.07% | –
O=C(CSCc1ccccc1)N1CCc2ccccc21 | 0.446% | –
COc1cc(NC(=O)c2ccccc2)c(OC)cc1NC(=O)Cc1ccccc1 | 12.2% | –
N#C/C(=C/c1ccc(-c2ccccc2[N+](=O)[O-])o1)C(=O)NCCN1CCCCC1 | 0.585% | –
CCC(NC(=O)c1cc(COc2ccc(F)c(F)c2)on1)c1ccncc1 (configuration not stated) | 24.8% | –
COc1ccc(NC(=S)N2CCC(NC(=O)c3cccc(F)c3)CC2)cc1 | -21.7% | –
Cc1ccc(S(=O)(=O)c2nnn3c2nc(N2CCN(c4ccccn4)CC2)c2ccccc23)cc1 | -12.8% | –
Cc1ccc(-c2nc(-c3ccncc3)no2)c(C)c1 | -32.9% | –
O=C(NCCc1cccc(F)c1)C1CCCN(c2nc3ccccc3s2)C1 (configuration not stated) | 7.11% | –
